In PubChem BioAssay (NCI):
This is part of a sample that, as a whole, favours compounds with a hit. Of some 83,000 tested, about 20% had one in any assay.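 Note: values are percent growth. 100 is the growth of untreated cells, values between 100 and 0 indicate rising inhibition; between -100 and 0 indicates cell death.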 Values without a mark were called inactive. Calls of active or inactive are those of the source. The calls were made as follows: active = growth percent below 10; inactive = the rest.

What follows are compounds tested on HCC-2998 colon (assay: NCI-60 one-dose screen, 48 h (100 = growth as untreated, 0 = no growth, -100 = all killed)). Conditions: 10 µM unless noted.
In the case of `CN(c1cc2ncc(=O)[nH]c2cc1NC(N)=NCc1ccc(Cl)cc1)C1CCCCC1`, the growth is reported as -10.5% (active). In the case of `O=C1/C(=C\c2ccc3nccnc3c2)SC(=S)N1CCc1ccc(O)cc1`, the growth is reported as 117%. `Cc1ccc(C[P+](c2ccccc2)(c2ccccc2)c2ccccc2)cc1` was tested, and the growth was -26.4% (active). For `COc1ccc(/C=N/C2=C(C#N)C(c3ccccc3)c3ccc4ccccc4c3O2)cc1` (stereo not given), the growth was -6.81% (active). `COCCOc1cc2ncnc(N3CCN(c4cc(S(C)(=O)=O)c(C)cc4Cl)CC3)c2cc1OCCOC` gave a growth of 100%. `C#COc1cccc(Nc2c(C#N)cnc3ncc(NC(=O)CCl)cc23)c1` showed a growth of 31.7% [6.25 µM]. `O=c1[nH]c(-c2ccccc2)nc2sc3cc(O)ccc3c12` showed a growth of 95.9%. In the case of `CN1C(=O)/C(=C\c2nc([P+](c3ccccc3)(c3ccccc3)c3ccccc3)c(N3CCOCC3)o2)SC1=S`, the growth is reported as 78%. Compound `CC(C)Cn1cnc2c(=O)[nH]c(N)nc21` has a growth of 104%. In the case of `CCSc1nc2scc(C)c2c(=O)[nH]1`, the growth is reported as 106%. `NC(N)=NCCCCCNc1noc(Cc2c[nH]c3cc(Br)ccc23)n1` was tested, and the growth was 76.1%. Work on `Cc1[nH]c(C(=O)Nc2ccccc2OC2CCNCC2)c(Cl)c1Cl` yielded a growth of 43.2%. `O=C1NC(=O)C(Cc2ccc(OCc3ccc(-c4ccc(Cl)cc4Cl)cc3)cc2)S1` (stereo not given) gave a growth of 60.8%. In the case of `Ic1ccc(OCCCCn2ccnc2)cc1`, the growth is reported as 68.1%. In the case of `Cn1ccnc1C(=O)/C=C/c1ccc(CC(=O)Nc2cc(C(F)(F)F)cc(C(F)(F)F)c2)cc1`, the growth is reported as 83.6%. `COc1cc2c(cc1OCCCN1CCN(CCCOc3cc4c(cc3OC)C(=O)N3CC(F)(F)C[C@H]3C=N4)CC1)N=C[C@@H]1CC(F)(F)CN1C2=O` showed a growth of 60.5%. With `COc1ccc2c(c1)c(-c1nc(-c3c[nH]c4ccncc34)cs1)cn2C` the growth was -73.5% (active). With `Cc1nc2sc(C(=O)Nc3cccc(Br)c3)c(N)c2cc1C(O)c1ccccc1` (stereo not given) the growth was 18.2%. `Nc1nc(-c2ccc(Cl)cc2)nc2c1sc(=S)n2-c1ccccc1` gave a growth of 72.3%. In the case of `O=C(CSc1oc(-c2ccccc2)nc1S(=O)(=O)c1ccccc1)Nc1ccc(F)cc1`, the growth is reported as 104%. Work on `O=C1Nc2ccccc2/C1=C/c1nc2ccccc2c(=O)[nH]1` yielded a growth of 102%. `COc1ccc(C/C(C)=C(\c2ccc(Cl)cc2)c2ccc(OCCN3CCCCC3)cc2)cc1` was tested, and the growth was 98.5%. For `O=C(N/N=C/c1ccc(Cl)cc1)c1[nH]c2ccc(Cl)cc2c1-c1ccccc1`, the growth was 26.4%. `Nc1n[nH]c2ccc([C@H]3[C@@H]4C5CCC(C5)[C@@H]4c4c(ccc5[nH]ncc45)N3S(=O)(=O)C3CC3)cc12` (stereo not given in full) gave a growth of 18.4%. For `CC/C(=C(/c1ccc(Cl)cc1)c1ccc(OCCN(C)C)cc1)c1ccc(Cl)cc1`, the growth was 46.9%. Compound `Cn1cc(-c2nonc2-c2cn(C)c3ccccc23)c2ccccc21` has a growth of 51.2%. `Clc1ccc(/C=N\N=C\c2ccc(Cl)c(Cl)c2)cc1Cl` gave a growth of 96.1%. Work on `CCN(CC)CCCCCNc1cc(OC(=O)c2ccc(Cl)cc2)cc2cccnc12` yielded a growth of 84.9%. `CC(C)=CCCC(C)c1ccc(C)c2c1OCN(CCCCCO)C2` (stereo not given) was tested, and the growth was 73.5%. Compound `N#Cc1nc(-c2ccc(Cl)cc2)oc1S(=O)(=O)N1CCN(c2ccc(F)cc2)CC1` has a growth of 99.4%. `COC(=O)[C@]12CCC(C)(C)C[C@H]1[C@H]1/C(=N/OCCc3nn[nH]n3)C[C@@H]3[C@@]4(C)CC[C@H](OC(C)=O)C(C)(C)[C@@H]4CC[C@@]3(C)[C@]1(C)CC2` showed a growth of 54.7%. For `COc1ccc(C(=O)C/C(=C\c2ccc(Cl)cc2)C(=O)NCc2ccccc2)cc1`, the growth was 93.1%. Work on `Fc1ccc(CNc2c3ccccc3nc3ccccc23)c(F)c1` yielded a growth of 41.3%. For `CC1OC(n2c3ccccc3c3c4c(c5c6ccccc6[nH]c5c32)C(=O)N(CCN2CCCC2)C4=O)CC(O)C1O` (stereo not given), the growth was 22%. Work on `CCOC(=O)c1cc(C(=O)c2cc(OC)c(OC)c(OC)c2)n2ncccc12` yielded a growth of 28.3%. `Cc1ccc(-c2nc(N3CCCNCC3)c3oc(-c4ccc(C)cc4)nc3n2)cc1` showed a growth of 40.9%. Work on `O=C(CSC(=S)n1cnnc1)NC(=O)c1ccccc1` yielded a growth of 104%. In the case of `Cc1sc2nc(NCCc3c[nH]c4ccc(Cl)cc34)[nH]c(=O)c2c1C`, the growth is reported as 21.5%. `CC(C)c1ccc(C(=O)Nc2sc3c(c2C(N)=O)CCC(=O)C3)cc1` gave a growth of 14.9%. Compound `N#C/C(=C\c1c(-c2ccccc2)[nH]c2ccccc12)C(N)=O` has a growth of 78.9%.

These compounds were tested on KM12 colon in the same assay as above. Conditions: 10 µM unless noted.
`CN(c1cc2ncc(=O)[nH]c2cc1NC(N)=NCc1ccc(Cl)cc1)C1CCCCC1` gave a growth of 28.7%. For `O=C1/C(=C\c2ccc3nccnc3c2)SC(=S)N1CCc1ccc(O)cc1`, the growth was 52.1%. `Cc1ccc(C[P+](c2ccccc2)(c2ccccc2)c2ccccc2)cc1` was tested, and the growth was -12.9% (active). Work on `COc1ccc(/C=N/C2=C(C#N)C(c3ccccc3)c3ccc4ccccc4c3O2)cc1` (stereo not given) yielded a growth of 17.5%. Work on `COCCOc1cc2ncnc(N3CCN(c4cc(S(C)(=O)=O)c(C)cc4Cl)CC3)c2cc1OCCOC` yielded a growth of 93.2%. `C#COc1cccc(Nc2c(C#N)cnc3ncc(NC(=O)CCl)cc23)c1` was tested, and the growth was 31.4% [6.25 µM]. `O=c1[nH]c(-c2ccccc2)nc2sc3cc(O)ccc3c12` gave a growth of 87.6%. With `CN1C(=O)/C(=C\c2nc([P+](c3ccccc3)(c3ccccc3)c3ccccc3)c(N3CCOCC3)o2)SC1=S` the growth was 43.2%. In the case of `CC(C)Cn1cnc2c(=O)[nH]c(N)nc21`, the growth is reported as 106%. Compound `CCSc1nc2scc(C)c2c(=O)[nH]1` has a growth of 103%. Compound `NC(N)=NCCCCCNc1noc(Cc2c[nH]c3cc(Br)ccc23)n1` has a growth of 45.1%. `Cc1[nH]c(C(=O)Nc2ccccc2OC2CCNCC2)c(Cl)c1Cl` gave a growth of 32.8%. `O=C1NC(=O)C(Cc2ccc(OCc3ccc(-c4ccc(Cl)cc4Cl)cc3)cc2)S1` (stereo not given) showed a growth of 47.7%. With `Ic1ccc(OCCCCn2ccnc2)cc1` the growth was 97.6%. For `Cn1ccnc1C(=O)/C=C/c1ccc(CC(=O)Nc2cc(C(F)(F)F)cc(C(F)(F)F)c2)cc1`, the growth was 63%. `COc1cc2c(cc1OCCCN1CCN(CCCOc3cc4c(cc3OC)C(=O)N3CC(F)(F)C[C@H]3C=N4)CC1)N=C[C@@H]1CC(F)(F)CN1C2=O` was tested, and the growth was 62.3%. With `COc1ccc2c(c1)c(-c1nc(-c3c[nH]c4ccncc34)cs1)cn2C` the growth was -88.9% (active). `Cc1nc2sc(C(=O)Nc3cccc(Br)c3)c(N)c2cc1C(O)c1ccccc1` (stereo not given) gave a growth of 22.8%. In the case of `Nc1nc(-c2ccc(Cl)cc2)nc2c1sc(=S)n2-c1ccccc1`, the growth is reported as 36%. `O=C(CSc1oc(-c2ccccc2)nc1S(=O)(=O)c1ccccc1)Nc1ccc(F)cc1` gave a growth of 86.6%. `O=C1Nc2ccccc2/C1=C/c1nc2ccccc2c(=O)[nH]1` gave a growth of 96.4%. `COc1ccc(C/C(C)=C(\c2ccc(Cl)cc2)c2ccc(OCCN3CCCCC3)cc2)cc1` gave a growth of 104%. `O=C(N/N=C/c1ccc(Cl)cc1)c1[nH]c2ccc(Cl)cc2c1-c1ccccc1` was tested, and the growth was 4.94% (active). With `Nc1n[nH]c2ccc([C@H]3[C@@H]4C5CCC(C5)[C@@H]4c4c(ccc5[nH]ncc45)N3S(=O)(=O)C3CC3)cc12` (stereo not given in full) the growth was 7.27% (active). In the case of `CC/C(=C(/c1ccc(Cl)cc1)c1ccc(OCCN(C)C)cc1)c1ccc(Cl)cc1`, the growth is reported as 56.6%. `Cn1cc(-c2nonc2-c2cn(C)c3ccccc23)c2ccccc21` showed a growth of 27.4%. `Clc1ccc(/C=N\N=C\c2ccc(Cl)c(Cl)c2)cc1Cl` gave a growth of 101%. In the case of `CCN(CC)CCCCCNc1cc(OC(=O)c2ccc(Cl)cc2)cc2cccnc12`, the growth is reported as 111%. Work on `CC(C)=CCCC(C)c1ccc(C)c2c1OCN(CCCCCO)C2` (stereo not given) yielded a growth of 104%. `N#Cc1nc(-c2ccc(Cl)cc2)oc1S(=O)(=O)N1CCN(c2ccc(F)cc2)CC1` showed a growth of 102%. For `COC(=O)[C@]12CCC(C)(C)C[C@H]1[C@H]1/C(=N/OCCc3nn[nH]n3)C[C@@H]3[C@@]4(C)CC[C@H](OC(C)=O)C(C)(C)[C@@H]4CC[C@@]3(C)[C@]1(C)CC2`, the growth was 36.5%. In the case of `COc1ccc(C(=O)C/C(=C\c2ccc(Cl)cc2)C(=O)NCc2ccccc2)cc1`, the growth is reported as 99.7%. Work on `Fc1ccc(CNc2c3ccccc3nc3ccccc23)c(F)c1` yielded a growth of 60%. For `CC1OC(n2c3ccccc3c3c4c(c5c6ccccc6[nH]c5c32)C(=O)N(CCN2CCCC2)C4=O)CC(O)C1O` (stereo not given), the growth was 26.3%. With `CCOC(=O)c1cc(C(=O)c2cc(OC)c(OC)c(OC)c2)n2ncccc12` the growth was 20.8%. `Cc1ccc(-c2nc(N3CCCNCC3)c3oc(-c4ccc(C)cc4)nc3n2)cc1` gave a growth of 11.3%. Compound `O=C(CSC(=S)n1cnnc1)NC(=O)c1ccccc1` has a growth of 103%. With `Cc1sc2nc(NCCc3c[nH]c4ccc(Cl)cc34)[nH]c(=O)c2c1C` the growth was 1.89% (active). In the case of `CC(C)c1ccc(C(=O)Nc2sc3c(c2C(N)=O)CCC(=O)C3)cc1`, the growth is reported as 1.39% (active). `N#C/C(=C\c1c(-c2ccccc2)[nH]c2ccccc12)C(N)=O` gave a growth of 47.9%.
